Reference: PubChem BioAssay (NCI)
Compounds without any hit were thinned out: in the full panel of roughly 83,000, 20% have a hit.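 In brief: 96-well plates, 48 h treatment, single concentration, percent growth endpoint.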 The source made the active and inactive calls. The calls were made as follows: active = growth percent below 10; inactive = the rest.

The molecules below were run on HOP-92 NSCLC (assay: NCI-60 one-dose screen, 48 h (100 = growth as untreated, 0 = no growth, -100 = all killed)). Conditions: 10 µM unless noted.

Row | SMILES | growth
1 | C#COc1cccc(Nc2ncnc3cc(NC(=O)[C@@H](C)Cl)ccc23)c1 | 57.5% [6.25 µM] (inactive)
2 | COc1ccc(Cn2cc3c(c2-c2ccccc2)CCc2cnoc2-3)cc1 | 52.2% (inactive)
3 | Cc1cc2c(cc1C)N(C(=O)CCl)CC(=O)N2 | 93.4% (inactive)
4 | Oc1c(CN2CCC(N3CCCCC3)CC2)cc(Cc2cc(CN3CCC(N4CCCCC4)CC3)c(O)c3ncccc23)c2cccnc12 | 30.5% (inactive)
5 | OCCNCCNC(Cc1ccc(Cl)cc1)c1ccccc1 (stereo not given) | 38.4% (inactive)
6 | COc1cccc(-c2cc(-c3cccc(Cl)c3)c(C#N)c(=O)[nH]2)c1 | 51.7% (inactive)
7 | CN(C)CCCNC(=O)c1cncnc1Nc1ccc(OCc2cccc(F)c2)c(Cl)c1 | 24.6% (inactive)
8 | O=C1Nc2ccccc2C1(c1c[nH]c2ccccc12)c1c[nH]c2ccccc12 | -6.64% (active)
9 | Cc1cc(Nc2ccc(C(=O)N3CCCC3)cc2)nc(NCCCNc2ccnc3cc(Cl)ccc23)n1 | 90.5% (inactive)
10 | NC1(CO)COC(c2ccccc2)OC1 (stereo not given) | 96.7% (inactive)
11 | O=C(CCCCCNC(=O)c1cc(=O)c(O)co1)Nc1ccccc1 | 99.8% (inactive)
12 | O=S(=O)(NCCNc1nccc(-c2c(-c3cccc(O)c3)nc3occn23)n1)c1ccc(Br)cc1 | 33.2% (inactive)
13 | C/C(=N\O)c1ccc(NC(=O)CSc2nnc(-c3cc(-c4ccc(S(N)(=O)=O)cc4)nc4ccccc34)n2-c2ccccc2)cc1 | 66% (inactive)

The molecules below were run on NCI-H522 lung in the same assay as above. Conditions: 10 µM unless noted.

Row | SMILES | growth
14 | COc1ccc2c(c1)c(-c1nc(-c3c[nH]c4ncccc34)cs1)cn2CCO | 36.8% (inactive)
15 | O=C(NNC(=O)c1ccc(NC(=O)c2ccccn2)cc1)Nc1ccc2ccccc2c1 | 105% (inactive)
16 | COc1ccc(/C=C/C(=O)c2cc(OC)c(OC)c(OC)c2)cc1OCC(=O)Nc1nc2ccc(OC(F)(F)F)cc2s1 | -35.5% (active)
17 | O=C(CN1CCCCCC1)Nc1nc2ccc(NCc3ccc(Cl)cc3)cc2s1 | 84.7% (inactive)
18 | CCCCCCCCCCCCCCCCCCOc1ccccc1CC(=O)NCC[N+]1(C)CCCCC1 | 32.7% (inactive)
19 | COc1cc(-c2nc3sccn3c2-c2ccnc(NCCNS(=O)(=O)c3ccc(Cl)cc3)n2)ccc1F | 1.16% (active)
20 | S=c1nc2oc(-c3ccccc3)c(-c3ccccc3)c2c(/N=C\c2ccco2)[nH]1 | 86.1% (inactive)
21 | O=C1Nc2ccccc2/C1=C\c1c[nH]c2ccc(Br)cc12 | 35.8% (inactive)
22 | COc1ccc(Nc2ncccc2/C=C/C(=O)c2cc(OC)c(OC)c(OC)c2)cc1 | -76.5% (active)
23 | COc1cc(OC)c(/C=C/C(=O)c2c(O)cc(OC)c(C3CCN(C)CC3)c2OC)c(OC)c1 | -80% (active)
24 | N#Cc1c(-c2ccccc2)nc(SCc2nnc(-c3ccc(Cl)cc3)o2)[nH]c1=O | 71.2% (inactive)
25 | CC(=O)ON1CCCC(P(=O)(OCCSC(=O)C(C)(C)C)OCCSC(=O)C(C)(C)C)C1=O (stereo not given) | 28.9% (inactive)
26 | COc1cccc(CCNc2ncnc3c2ncn3Cc2nnc3c4ccccc4c(Cl)nn23)c1 | 5.17% (active)
27 | O=C(CN1CCN(c2cc3c(cc2F)c(=O)c(C(=O)O)cn3C2CC2)CC1)N/N=C/c1ccco1 | 93.5% (inactive)
28 | COc1ccc(C2=CC(c3cc(OC)c(OC)c(OC)c3)n3ncnc3N2)cc1 (stereo not given) | -13.3% (active)
29 | O=C(CI)NC(=O)NC(=O)NCc1ccccc1 | -82% (active)
30 | CC[C@]12C=CCN3CC[C@@]4(c5ccc(OC)cc5N(C)[C@H]4[C@@](O)(C(=O)OC)[C@@H]1OC(=O)CCC[P+](c1ccccc1)(c1ccccc1)c1ccccc1)[C@@H]32 | -35.4% (active)
31 | CC1CCN(C(=S)SCC(=O)NC(=O)c2ccccc2)CC1 | 83.3% (inactive)
32 | C=C1C(=O)O[C@H]2[C@H]1CC/C(COC(=O)c1cc3cc(Cl)ccc3[nH]1)=C\CC[C@@]1(C)O[C@@H]21 | -81.1% (active)
33 | COC(=O)/C=C1/SC(=Nc2ccc([N+](=O)[O-])cc2)N(CCc2c[nH]c3ccc(O)cc23)C1=O | 57.4% (inactive)
34 | COc1ccc(CCN(CC(=O)N(CC(N)=O)C2CCC[C@@H]2OCc2ccccc2)C(=O)CN(C(=O)CN(CCc2ccc(Cl)cc2)C(=O)CN(C(=O)CN(C)Cc2ccccc2F)[C@H](C)C2CCCCC2)[C@H](C)C2CCCCC2)cc1OC (stereo not given in full) | 24.5% (inactive)
35 | CC(=O)OC[C@]12CC[C@@H]([C@@H](C)c3nnc(-c4ccncc4)o3)[C@@H]1[C@H]1CC[C@@H]3[C@@]4(C)CC[C@H](OC(C)=O)C(C)(C)[C@@H]4CC[C@@]3(C)[C@]1(C)CC2 | 76.2% (inactive)
